Screening data deposited in PubChem by several laboratories.
Only a selection was taken, and hits are over-represented in it overall.
GIRK2 activator = Activates human GIRK2-containing potassium channels | 34,000 tested, under 10 active | activation (% efficacy), % for hits at 37.5 µM | HEK293 GIRK2/NPY4 cells, thallium flux fluorescence;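 active means primary screen hit, no activity in plain HEK293 cells, and in GIRK2-only cells above 5% efficacy rising with concentration; inactive means the rest, including fluorescent compounds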;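 further: efficacy is normalized control-subtracted fluorescence 15 s after thallium addition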
Target sequence (P48051 whole entry, looked up): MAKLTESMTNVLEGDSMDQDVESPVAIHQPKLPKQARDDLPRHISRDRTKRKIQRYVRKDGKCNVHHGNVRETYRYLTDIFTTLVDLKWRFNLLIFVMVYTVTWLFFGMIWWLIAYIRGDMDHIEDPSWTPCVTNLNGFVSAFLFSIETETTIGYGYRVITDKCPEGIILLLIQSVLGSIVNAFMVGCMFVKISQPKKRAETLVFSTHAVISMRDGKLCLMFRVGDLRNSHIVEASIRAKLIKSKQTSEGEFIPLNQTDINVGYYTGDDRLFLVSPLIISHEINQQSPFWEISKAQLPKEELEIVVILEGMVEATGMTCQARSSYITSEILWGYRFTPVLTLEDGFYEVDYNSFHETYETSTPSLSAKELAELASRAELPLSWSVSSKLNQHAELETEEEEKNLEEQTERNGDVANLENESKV
GluA2 TARP mod = modulates AMPAR-stargazin complexes. O88602+P19491. AID 1259245. calls only at 30 µM. 3.5% of 40,000 active. HEK293 GluA2+stargazin, membrane potential dye (FDSS), glutamate EC50; hits were called plate by plate, in both directions;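 active means any of four per-well response measures lying three or more SD from its plate-wide compound average, in either direction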
* hit, by the source's call; ! = a repeat was not active; [ ] = remark or other dose.

Results for O=C(CSc1nc(=O)n(Cc2ccco2)c2c1CCC2)NC1CCCCC1 ?
GIRK2 activator: inactive; GluA2 TARP mod: inactive

What do the screens show for `CCCc1ccc(S(=O)(=O)NCC2CCN(C3CCCC3)CC2)cc1`?
GluA2 TARP mod: active

What do the screens show for `CCN(CC)CCNC(=O)C(=O)Nc1ccc([N+](=O)[O-])cc1`?
GluA2 TARP mod: inactive

What do the screens show for `Cc1ccc(-c2nnc(NC(=O)c3ccc(S(=O)(=O)N4CCCCC4)cc3)o2)cc1C`?
GIRK2 activator: inactive; GluA2 TARP mod: inactive

What do the screens show for `Cc1c(C)n2c3c(=O)n(Cc4cccc(Cl)c4)c(=O)n(C)c3nc2n1CCN(C)C`?
GIRK2 activator: inactive; GluA2 TARP mod: active

How did CC1CCN(C(=O)CSc2ccnc3c2c(=O)n(C)c(=O)n3C)CC1 do in these assays?
GluA2 TARP mod: inactive

Results for O=C(/C=C/c1cccs1)NCC1CCN(Cc2ccsc2)CC1 ?
GIRK2 activator: inactive; GluA2 TARP mod: active

Results for Cc1cccc(Nc2ccc(N3CCN(C(=O)C(C)(C)C)CC3)nn2)n1 ?
GIRK2 activator: inactive

What do the screens show for `Cc1ccc(OCC(=O)Nc2ccc3c(c2)N(CCC(C)C)C(=O)C(C)(C)CO3)cc1`?
GluA2 TARP mod: active

How did COc1ccc2nc(N(Cc3ccncc3)C(=O)/C=C/c3cccc([N+](=O)[O-])c3)sc2c1 do in these assays?
GIRK2 activator: inactive; GluA2 TARP mod: inactive

How did COc1ccc(S(=O)(=O)N2CCCc3cc(NS(=O)(=O)c4ccccc4)ccc32)cc1 do in these assays?
GluA2 TARP mod: inactive

Results for CC(=O)Cc1nsc(NC(=O)c2oc3ccc(C)cc3c2C)n1 ?
GluA2 TARP mod: inactive

What do the screens show for `COc1ccc(S(=O)(=O)NCCOc2ccc(-c3ccc(F)cc3)nn2)cc1`?
GIRK2 activator: inactive; GluA2 TARP mod: inactive

What do the screens show for `Cn1c(=O)c2c(SCCN3CCCC3)ccnc2n(C)c1=O`?
GIRK2 activator: inactive; GluA2 TARP mod: active

How did COc1ccc(-c2nnc(-c3ccncc3)o2)cc1OC do in these assays?
GluA2 TARP mod: active

What do the screens show for `COC(=O)c1ccc2[nH]c(C)cc(=O)c2c1`?
GIRK2 activator: inactive; GluA2 TARP mod: inactive

What do the screens show for `CSCCC(C)(O)CNS(=O)(=O)c1ccc(Br)s1` (stereo unspecified)?
GluA2 TARP mod: inactive

How did Cn1c(=O)c2c(nc(NCc3ccccc3)n2CC(=O)N=Nc2c(O)[nH]c3ccccc23)n(C)c1=O do in these assays?
GluA2 TARP mod: active

How did Cc1nnsc1C(=O)N1CCC(CNC(=O)c2c(F)cccc2Cl)CC1 do in these assays?
GIRK2 activator: inactive; GluA2 TARP mod: inactive

How did COc1cc(COCC2CCN(C(=O)CC(c3ccccc3)c3ccccc3)CC2)cc(OC)c1 do in these assays?
GIRK2 activator: inactive; GluA2 TARP mod: inactive

How did O=C(CSc1ccc(NC(=O)c2ccco2)nn1)NCc1ccccc1Cl do in these assays?
GIRK2 activator: inactive; GluA2 TARP mod: active

Results for CCCN(CCC)S(=O)(=O)c1cc(C(C)C)c(C)cc1OC ?
GluA2 TARP mod: inactive

Results for COc1ccc(-c2nnc(NC(C)=O)o2)cc1OC ?
GIRK2 activator: inactive; GluA2 TARP mod: active

Results for Cc1cccn2c(=O)c(/C=N/O)c(NCCO)nc12 ?
GluA2 TARP mod: inactive

How did CC(C)(C)n1ncc2c(=O)n(NC(=O)/C=C/c3ccccc3)cnc21 do in these assays?
GIRK2 activator: inactive; GluA2 TARP mod: active

How did O=C(CSc1ncnc2[nH]ncc12)c1ccc(-c2ccccc2)cc1 do in these assays?
GluA2 TARP mod: inactive

What do the screens show for `CC(=O)Nc1cccc(NC(=O)Cc2csc(NC(=O)c3ccc[nH]c3=O)n2)c1`?
GIRK2 activator: inactive; GluA2 TARP mod: inactive

How did COc1ccc(S(=O)(=O)CC(=O)Nc2nc(-c3cc(Cl)ccc3Cl)cs2)cc1 do in these assays?
GIRK2 activator: inactive; GluA2 TARP mod: inactive

How did COC(=O)c1cc(Oc2ncnc3sc(C)c(C)c23)cc(C(=O)OC)c1 do in these assays?
GluA2 TARP mod: inactive

Results for COCCn1c(=O)c2c(nc(-n3nc(C)cc3C)n2Cc2ccc(F)cc2)n(C)c1=O ?
GIRK2 activator: inactive; GluA2 TARP mod: active

What do the screens show for `CCCCN1C(=O)CCc2cc(NC(=O)c3ccc4c(c3)OCO4)ccc21`?
GIRK2 activator: inactive; GluA2 TARP mod: inactive

Results for O=C(c1ccc2c(c1)OCCO2)N(CCCn1ccnc1)c1nc2c(F)cccc2s1 ?
GIRK2 activator: inactive; GluA2 TARP mod: inactive

How did CC(C)N1CCc2c(sc(NC(=O)Cc3ccccc3)c2-c2nc3ccccc3s2)C1 do in these assays?
GluA2 TARP mod: inactive

How did Cn1c(=O)c2c(nc(N3CCCCCC3)n2CC(O)COc2ccccc2)n(C)c1=O (stereo unspecified) do in these assays?
GluA2 TARP mod: inactive

How did CCOc1ccc(OCCNC(=O)c2ccc([N+](=O)[O-])cc2)cc1 do in these assays?
GIRK2 activator: inactive; GluA2 TARP mod: active

What do the screens show for `Cc1cc(=O)n(CC(=O)Nc2nc3ccccc3[nH]2)cn1`?
GIRK2 activator: inactive; GluA2 TARP mod: inactive

Results for CC(C)c1cccc(C(C)C)c1NC(=O)c1ccc(O)cc1 ?
GluA2 TARP mod: inactive

What do the screens show for `COc1ccc(CNC(=O)c2ccc(NC(=O)Cn3c(C)cc(C)c(C#N)c3=O)cc2)c(OC)c1`?
GIRK2 activator: inactive; GluA2 TARP mod: active!

Results for CSc1ncccc1C(=O)N1CCC(CNC(=O)C2(c3ccc(Cl)cc3)CCCC2)CC1 ?
GIRK2 activator: inactive; GluA2 TARP mod: active

Results for O=C(NCCc1ccccc1)NCC1CCN(C(=O)COc2ccccc2)CC1 ?
GIRK2 activator: inactive; GluA2 TARP mod: inactive

How did COc1cc(/C=C2\SC(=S)N(c3ccc(C(=O)O)c(O)c3)C2=O)ccc1O do in these assays?
GluA2 TARP mod: active

Results for O=C(Cn1cnc2ccccc21)N1CCC(c2nnc(-c3ccco3)s2)CC1 ?
GIRK2 activator: inactive; GluA2 TARP mod: inactive

How did COc1ccc(Cl)cc1NC(=O)Nc1ccc(CN2CCN(C)CC2)cc1 do in these assays?
GIRK2 activator: 14%*[75 µM]; GluA2 TARP mod: inactive

What do the screens show for `CCOC(=O)c1c(SCc2cccc(C(F)(F)F)c2)nc(=O)[nH]c1C`?
GIRK2 activator: inactive; GluA2 TARP mod: inactive

How did O=C(CSCc1ccccc1)Nc1cc(-c2cccs2)nn1CCO do in these assays?
GIRK2 activator: inactive; GluA2 TARP mod: inactive

How did CN1C=CC=C/C1=C(/C#N)c1nc(-c2ccccc2)cs1 do in these assays?
GIRK2 activator: inactive; GluA2 TARP mod: active

Results for CCCS(=O)(=O)N1CCCc2cc(NS(=O)(=O)c3cc(C)ccc3OCC)ccc21 ?
GluA2 TARP mod: inactive

Results for CC(C)(C)c1cc(NC(=O)C2COCC(=O)N2Cc2ccccc2)on1 (stereo unspecified) ?
GIRK2 activator: inactive; GluA2 TARP mod: active

Results for CC(C)CCN1C(=O)C(C)(C)COc2cc(NC(=O)COc3ccccc3)ccc21 ?
GluA2 TARP mod: inactive
